Screening results from PubChem BioAssay.
A selection: hits, their analogues and other compounds. The true share with any hit is near 2.4%.
D2 PAM-1: positive allosteric modulators of human D2 dopamine receptor. HEK293 T-REx D2, calcium flux, EC20 dopamine potentiation. potentiation, % at 10 µM. 340,000 tested, 0.34% active. AID 485347;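 active means potentiation over 3 SD above the plate norm, cut at about 30% in these data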; further: 0% is about no effect
Target sequence (P14416 whole entry, looked up): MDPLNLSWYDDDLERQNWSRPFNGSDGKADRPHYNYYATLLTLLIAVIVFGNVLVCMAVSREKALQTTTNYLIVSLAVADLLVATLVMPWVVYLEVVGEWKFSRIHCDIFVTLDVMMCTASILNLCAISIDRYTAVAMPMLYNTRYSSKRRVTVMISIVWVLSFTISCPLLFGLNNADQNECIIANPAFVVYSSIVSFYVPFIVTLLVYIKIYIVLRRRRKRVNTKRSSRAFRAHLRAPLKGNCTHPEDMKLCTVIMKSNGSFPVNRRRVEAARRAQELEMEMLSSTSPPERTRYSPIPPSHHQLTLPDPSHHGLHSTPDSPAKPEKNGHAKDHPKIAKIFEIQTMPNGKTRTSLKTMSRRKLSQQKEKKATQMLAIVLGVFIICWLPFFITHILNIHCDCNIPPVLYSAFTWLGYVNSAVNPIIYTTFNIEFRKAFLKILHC
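Potentiation of an EC20 dopamine calcium response measured kinetically over 180 s, after a preceding 180 s compound-only read flagging agonists. Cells: inducible Hek293 Trex D2 line, 4000/well, cultured overnight at 30 C before dye loading.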
D2 antag: antagonists of human D2 dopamine receptor. HEK293 TREx D2 cells, calcium flux, dopamine EC80. inhibition, % at 10 µM. 340,000 tested, 2% active. AID 485344; in the data active means inhibition above about 30%; inactive means below that, where a call was filed; further: 0% is about no effect
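Dopamine at EC80 is the agonist stimulus; test compounds precede it by 180 s. Calcium flux read kinetically in a force-coupled, inducible HEK293 T-REx D2 cell line.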
D2 ag-1: agonists of human D2 dopamine receptor; HEK293 T-REx D2 cells, calcium flux agonist mode; activation, % at 2 µM; P14416; 340,000 tested, 0.53% active;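 active means activation over 3 SD above normal in the single-dose calcium agonist read, cut at about 30% in these data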; further: 0% is about no effect
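Tetracycline-induced HEK293 T-REx cells with force-coupled D2 receptor, plated overnight at 30 C, loaded with no-wash calcium dye. After a 10 s baseline, compound was pin-added and calcium flux read kinetically for 180 s; calcium rises flagged agonists.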
D2 PAM-2: human D2 receptor positive allosteric modulation | P14416 | DiscoveRx D2 beta-arrestin cells, luminescence, 90 min; 100% = 57 uM dopamine signal | potentiation, % (concentration not given with the values) | 360,000 tested, 0.23% active | AID 624464; in the data active means potentiation above about 50%; inconclusive means mostly about 30% to 49%
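PathHunter beta-arrestin assay in DiscoveRx D2 cells. Compounds were added with an EC20 of dopamine (50 nM final) for 90 min at 37 deg C. Luminescence was read 1 h after detection reagent, with 57 uM dopamine as the EC100 control.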
D2 ag-2: activates the human D2 dopamine receptor. P14416. DiscoveRx PathHunter D2 beta-arrestin, luminescence, 90 min; 100% = 57 uM dopamine signal. activation, % (no concentration beside the values). 360,000 tested, 0.084% active. AID 624465; in the data active means activation above about 40%; inconclusive means between about 15% and that limit
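DiscoveRx PathHunter D2 beta-arrestin cells (2,100/well) attached overnight, then compound-stimulated 90 min at 37 C in HBSS/10 mM HEPES/0.1% Tween-20 buffer; beta-galactosidase complementation read by luminescence after 1 h at ambient temperature. Dopamine 57 uM final (EC100) as control.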
D3 arrestin ag: activates human D3 dopamine receptor beta-arrestin recruitment; shares compounds with D2 ag-1; AID 720506; 2,300 tested, 4% active; Potency, µM (top dose mostly 76.9 µM), for inactives: at the highest dose activation, actives largely listed as activators; DiscoveRx D3 beta-arrestin cells, luminescence, 90 min;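 further: potency means the concentration at half of the fitted maximal effect; 100% = dopamine control response; nearly all actives have a fitted effect of over 70% in size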
D2 ag-3: activates human D2 dopamine receptor in D3 counterscreen | Potency, µM (top dose mostly 76.9 µM), for the others: top-dose activation, hits mostly activators | shares compounds with D2 ag-1 | 2,300 tested, 5.9% active | DiscoveRx PathHunter D2 beta-arrestin, luminescence, 90 min; response scale: percent relative to full dopamine signal; further: potency means the concentration at half of the fitted maximal effect; % of control where 0% means no effect; nearly all actives have a fitted effect of over 70% in size
* = called active by the depositor. Unless noted, the call rests on the fitted dose curve; in most records, active means well fitted activation curve with a large enough effect; inconclusive means small, poorly fitted or top-dose-only effect; inactive means flat fitted curve, though single readings scatter.

`Cc1ccc(C(=O)COC(=O)COc2ccc(C)c(C)c2)cc1` gave D2 PAM-1 -4, D2 antag -4, D2 ag-1 1, D2 PAM-2 -1 and D2 ag-2 -3.
`CCC(=O)N1CCc2cc(CNS(=O)(=O)c3ccccc3F)ccc21` gave D2 ag-1 0.
For O=C(COC(=O)c1ccccn1)NC(=O)c1ccccc1 the results were D2 PAM-1 8, D2 antag -11, D2 ag-1 -1, D2 PAM-2 -3, D2 ag-2 -7, D3 arrestin ag -4% and D2 ag-3 -6%.
`CC(=O)Nc1c(C)nn(-c2ccccc2)c1N1CCC(C(=O)Nc2ccc(C)cc2Cl)CC1` gave D2 PAM-1 -6 and D2 ag-1 0.
For COc1ccc2c(c1)cc1c(=O)n(CC(=O)NC3CCCCC3)nc(C)n12 the results were D2 PAM-1 -2 and D2 ag-1 0.
Screening Cc1cc(NC(=O)CN2CCN(c3ccccn3)CC2)ccc1Br returned D2 PAM-1 -19, D2 antag 17, D2 ag-1 37*, D2 PAM-2 -2, D2 ag-2 7, D3 arrestin ag 16µM* and D2 ag-3 17%.
`O=C(Cc1ccccc1)c1c[nH]c(C(=O)O)c1` gave D2 PAM-1 -1, D2 antag 8, D2 ag-1 0, D2 PAM-2 -2 and D2 ag-2 -5.
Cc1cc(C)n2nc(CC(=O)NNC(=O)c3ccccc3Cl)nc2n1 was read as D2 PAM-1 17, D2 antag 3, D2 ag-1 0, D2 PAM-2 -4 and D2 ag-2 -2.
For Cc1ccc(Cn2c(=O)n(Cc3ccc(Cl)cc3)c(=O)c3cccnc32)cc1 the results were D2 PAM-1 1.
Screening C=CCn1c(COc2ccc(Cl)cc2)nnc1SCC(=O)Nc1ccc(S(N)(=O)=O)cc1 returned D2 PAM-1 -17, D2 antag 1, D2 ag-1 59*, D2 PAM-2 -10, D2 ag-2 1, D3 arrestin ag 2% and D2 ag-3 -3%.
For COc1ccc(NC(=O)CN2CCN(c3ccccc3)CC2)cc1 the results were D2 PAM-1 -23, D2 antag 50*, D2 ag-1 54*, D2 PAM-2 -8, D2 ag-2 -1, D3 arrestin ag 9% and D2 ag-3 14%.
COc1cc(NC(=O)c2cnn3c(C(F)F)cc(C4CC4)nc23)c(OC)cc1Cl was read as D2 PAM-1 -2, D2 antag 3, D2 ag-1 0, D2 PAM-2 -3 and D2 ag-2 -2.
COc1ccc(N(CCC(=O)O)S(=O)(=O)c2ccc(C)c(C)c2)cc1 was read as D2 PAM-1 -6, D2 antag 5, D2 ag-1 0, D2 PAM-2 -3 and D2 ag-2 0.
CS(=O)(=O)N(CC(=O)NCCSCc1c(F)cccc1Cl)c1cccc([N+](=O)[O-])c1 was read as D2 PAM-1 -5, D2 antag -8, D2 ag-1 -1, D2 PAM-2 1 and D2 ag-2 -7.
For CC(C)c1ccccc1OCC(=O)Nc1ccccc1C(=O)N1CCOCC1 the results were D2 PAM-1 5, D2 antag 1, D2 ag-1 0, D2 PAM-2 -6 and D2 ag-2 -4.
`COc1cccc(C(C(=O)NC2CCCC2)N(CCC(C)C)C(=O)CCC(=O)Nc2cc(C)on2)c1` (stereo not given) gave D2 PAM-1 -3, D2 antag -18, D2 ag-1 1, D2 PAM-2 -3 and D2 ag-2 -1.
`CCOC1OC(=O)C(Cl)=C1Nc1ccc(C)cc1` (stereo not given) gave D2 PAM-1 -1, D2 antag 3, D2 ag-1 -1, D2 PAM-2 -7 and D2 ag-2 -2.
Screening O=C1CC(=C2c3ccccc3-c3ccccc32)C(=O)N1CCCCN1CCN(c2ccccc2)CC1 returned D2 PAM-1 -16, D2 antag 44*, D2 ag-1 73*, D2 PAM-2 -13, D2 ag-2 13, D3 arrestin ag 8% and D2 ag-3 23%.
Screening c1ccc(OCCCCN2CCCCC2)cc1 returned D2 PAM-1 -14, D2 antag 0, D2 ag-1 1, D2 PAM-2 -12 and D2 ag-2 -2.
COC(=O)Nc1ncc(CN2CCC(c3ccccc3)CC2)s1 was read as D2 PAM-1 -28, D2 antag 98*, D2 ag-1 85*, D2 PAM-2 -25, D2 ag-2 13, D3 arrestin ag 8% and D2 ag-3 22%.
Screening CCCOC1(C(F)(F)F)NC(=O)N(c2ccc(Cl)cc2)C1=O (stereo not given) returned D2 PAM-1 -6 and D2 ag-1 1.
Screening Cn1cccc1-c1cc2n(n1)CCC(=O)N2CCCC(=O)NCc1cccc(Cl)c1 returned D2 PAM-1 6 and D2 ag-1 -1.
Screening CN(Cc1ccccc1)CC(O)COc1ccc(CNCCOc2cccnc2)cc1 (stereo not given) returned D2 PAM-1 -12, D2 antag 83*, D2 ag-1 56*, D2 PAM-2 -2, D2 ag-2 inconclusive, D3 arrestin ag 1.4µM* and D2 ag-3 24%.
For O=C1c2ccccc2NC(c2ccccc2)N1NS(=O)(=O)c1ccccc1 (stereo not given) the results were D2 PAM-1 -1, D2 antag -15, D2 ag-1 0, D2 PAM-2 -10 and D2 ag-2 0.
For O=C(CSc1nc2c([nH]c3ccccc32)c(=O)n1-c1ccccc1)N1CCCC1 the results were D2 PAM-1 9 and D2 ag-1 -2.
